Compound activity (PubChem)
Pol beta inh – qHTS Assay for Inhibitors of DNA Polymerase Beta; AID 485314, 2010; P06746; Potency, µM (highest dose often 114 µM), for the others: at the highest dose activity change, negative = inhibition, actives largely listed as inhibitors; Pol beta primer extension/strand displacement, fluorescence kinetic; hit rate 1.3% among 340,000; also: % is scaled to controls: 0 for no effect and ±100 for the full control effect
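Preincubation: enzyme (10 nM) with compound, 15 min, RT. Reaction: substrate added to 50 nM final. Reads: 0 and 10 min. Analysis: normalized, Hill fit.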
Pol eta inh-1 – qHTS for Inhibitors of Polymerase Eta; DNA polymerase eta (Homo sapiens), Q9Y253; recombinant Pol eta, fluorescent DNA replication assay; Potency, µM (titrated, usually from 114 µM), for inactives: top-dose activity change, negative = inhibition, actives largely listed as inhibitors; hit rate 1.2% among 390,000; also: % is scaled to controls: 0 for no effect and ±100 for the full control effect
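Pol eta at 10 nM preincubated with compounds 15 min at room temperature; reaction started with fluorescent substrate (50 nM final) and read kinetically at 0 and 10 min.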
POLI inh – qHTS for Inhibitors of Polymerase Iota; DNA polymerase iota (Homo sapiens), Q9UNA4; Pol iota fluorescent replication assay, 10 min; Potency, µM (titrated, usually from 115 µM), for inactives: at the highest dose activity, negative = inhibition, most hits filed as inhibitors; hit rate 1% among 390,000; AID 588590, 2011
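Pol iota at 10 nM preincubated 15 min with compounds at room temperature; reaction started with fluorescent substrate, 50 nM final. Fluorescence read kinetically at 0 and 10 min; buffer-only wells as negative control.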
Pol kappa inh-1 – qHTS for Inhibitors of Polymerase Kappa. DNA polymerase kappa (Homo sapiens), Q9UBT6. purified Pol kappa, fluorescent DNA synthesis assay, 10 min. Potency, µM (titrated, usually from 107 µM), for the others: at the top dose activity, negative = inhibition, hits mostly inhibitors. hit rate 0.53% among 400,000. AID 588579, 2011; also: % is scaled to controls: 0 for no effect and ±100 for the full control effect
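10 nM Pol kappa was preincubated with compounds for 15 min at room temperature. Reaction started with 50 nM (final) substrate. Fluorescence read kinetically at 0 and 10 min.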
WRN helicase inh – qHTS for Inhibitors of WRN Helicase | Bifunctional 3'-5' exonuclease/ATP-dependent helicase WRN (Homo sapiens), Q14191 | WRN helicase unwinding, fluorescent forked duplex, kinetic | Potency, µM (series often up to 114 µM), for inactives: top-dose activity change, negative = inhibition, hits mostly inhibitors | hit rate 0.46% among 360,000 | AID 651768, 2012; also: % is scaled to controls: 0 for no effect and ±100 for the full control effect; nearly all actives have a fitted effect of over 55% in size
Target sequence (Q14191 whole entry, looked up): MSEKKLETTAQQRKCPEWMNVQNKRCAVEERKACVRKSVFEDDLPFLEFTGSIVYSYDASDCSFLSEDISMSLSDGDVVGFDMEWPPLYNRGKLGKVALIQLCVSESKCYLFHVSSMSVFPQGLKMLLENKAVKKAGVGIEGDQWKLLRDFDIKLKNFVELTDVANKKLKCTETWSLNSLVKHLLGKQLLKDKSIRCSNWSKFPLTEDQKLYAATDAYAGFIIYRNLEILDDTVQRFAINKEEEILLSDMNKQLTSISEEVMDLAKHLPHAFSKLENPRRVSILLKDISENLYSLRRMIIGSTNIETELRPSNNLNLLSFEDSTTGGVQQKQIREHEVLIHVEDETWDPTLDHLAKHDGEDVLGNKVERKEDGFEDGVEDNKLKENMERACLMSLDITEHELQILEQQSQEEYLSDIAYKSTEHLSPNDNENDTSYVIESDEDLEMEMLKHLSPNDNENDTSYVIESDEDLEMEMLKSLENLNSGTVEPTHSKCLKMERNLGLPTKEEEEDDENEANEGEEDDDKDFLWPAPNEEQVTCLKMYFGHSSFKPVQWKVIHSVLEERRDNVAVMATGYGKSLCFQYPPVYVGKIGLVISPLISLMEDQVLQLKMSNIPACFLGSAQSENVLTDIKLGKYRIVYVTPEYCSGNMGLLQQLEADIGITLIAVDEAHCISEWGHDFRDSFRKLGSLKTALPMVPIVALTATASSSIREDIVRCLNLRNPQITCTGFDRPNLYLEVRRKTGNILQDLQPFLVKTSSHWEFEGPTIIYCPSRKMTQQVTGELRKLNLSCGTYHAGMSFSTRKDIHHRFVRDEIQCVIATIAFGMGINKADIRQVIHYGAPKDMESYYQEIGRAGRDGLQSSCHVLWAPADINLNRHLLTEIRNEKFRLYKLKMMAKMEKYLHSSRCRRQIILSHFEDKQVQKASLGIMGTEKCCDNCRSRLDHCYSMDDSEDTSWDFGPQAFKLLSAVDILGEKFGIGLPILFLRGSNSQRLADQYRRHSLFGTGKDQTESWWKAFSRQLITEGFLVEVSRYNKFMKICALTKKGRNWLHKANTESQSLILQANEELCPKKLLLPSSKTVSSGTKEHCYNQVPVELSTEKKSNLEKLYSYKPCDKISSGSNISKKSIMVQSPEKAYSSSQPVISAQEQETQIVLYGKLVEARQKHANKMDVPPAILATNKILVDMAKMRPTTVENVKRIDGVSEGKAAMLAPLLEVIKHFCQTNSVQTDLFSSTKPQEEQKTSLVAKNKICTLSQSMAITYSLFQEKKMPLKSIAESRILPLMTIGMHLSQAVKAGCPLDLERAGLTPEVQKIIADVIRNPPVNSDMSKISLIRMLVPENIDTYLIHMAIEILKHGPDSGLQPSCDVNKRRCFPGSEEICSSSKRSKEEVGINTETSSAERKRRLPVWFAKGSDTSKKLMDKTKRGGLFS
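Screening of the MLSMR collection measured strand separation of a quenched forked DNA duplex (100 nM) by 20 nM WRN with 2 mM ATP, all final. Compounds were preincubated with enzyme 15 min at room temperature.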
FEN1 inh-1 – qHTS Assay for the Inhibitors of Human Flap endonuclease 1 (FEN1); P39748; Recombinant FEN1 flap cleavage, fluorescence, 15 min; Potency, µM (series often up to 114 µM), without a hit: top-dose activity change, negative = inhibition, hits mostly inhibitors; hit rate 0.35% among 390,000; AID 588795, 2011; also: % is scaled to controls: 0 for no effect and ±100 for the full control effect; nearly all actives have a fitted effect of over 65% in size
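Enzyme 10 nM, 15 min RT preincubation with compound; start with substrate 50 nM final; reads at 0 and 15 min; qHTS titration, four-parameter Hill fit.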
Pol kappa inh-2 – qHTS for Inhibitors of Polymerase Kappa: Confirmatory Assay for Cherry-picked Compounds; shares compounds with Pol eta inh-1; purified Pol-kappa, fluorescent strand-displacement substrate; Potency, µM, usual class: inhibitors; hit rate 76% among 920
Pol eta inh-2 – qHTS for Inhibitors of Polymerase Eta: Confirmatory Assay for Cherry-picked Compounds; shares compounds with Pol eta inh-1; Pol eta primer extension, TAMRA/BHQ fluorescence, 10 min; Potency, µM, actives largely listed as inhibitors; hit rate 64% among 2,600
FEN1 inh-2 – qHTS Assay for the Inhibitors of FEN1: Confirmatory Assay for Cherry-picked Compounds; shares compounds with FEN1 inh-1; FEN1 flap cleavage, TAMRA/BHQ2 fluorogenic DNA substrate; Potency, µM, usual class: inhibitors; hit rate 79% among 880; AID 720498, 2013; also: nearly all actives have a fitted effect of over 60% in size
An asterisk follows results filed as active; i = inactive; ? = inconclusive; . = no result given; [ ] = another dose, or the depositor's remark. Hits are enriched below; roughly 2.4% of the tested compounds scored in any of these assays. Calls follow the shape of the dose curve; as a rule, active = well fitted curve in the direction sought with a large enough effect; inconclusive = small, poorly fitted or top-dose-only effect, or another doubt; inactive = no such curve, though single readings can be large; an effect the other way counts as inactive or inconclusive. Potency is read from the fitted curve at half-maximal effect.

SMILES | Pol beta inh | Pol eta inh-1 | POLI inh | Pol kappa inh-1 | WRN helicase inh | FEN1 inh-1 | Pol eta inh-2 | others
Cc1ccc(S(=O)(=O)Nc2ccc(-c3ccc(N4CCCCCC4)nn3)cc2)c(C)c1 | 6% | -6% | 2% | -4%[60.1 µM] | . | -7% | .
O=c1cc(-c2ccc(O)c(-c3c(O)cc(O)c4c(=O)cc(-c5ccc(O)cc5)oc34)c2)oc2cc(O)cc(O)c12 | -22% | 18µM* | 32µM* | 79µM* | ? | 45µM* | 34* | FEN1 inh-2=48*
COc1cccc2cc(C(=O)C3=C(O)C(=O)N(CCN4CCOCC4)C3c3ccc(Cl)cc3)oc12 (stereo unspecified) | 39% | ? | 41% | 1% | -3% | 8% | .
O=C1NC(=O)/C(=C/c2ccc(-c3cc(C(=O)O)ccc3Cl)o2)S1 | 32µM* | 20µM* | 40µM* | 56µM* | -10%[11.6 µM] | 20µM* | ? | FEN1 inh-2=38*
CCOC(=O)C(CCc1ccccc1)NC(C)C(=O)N1Cc2cc(OC)c(OC)cc2CC1C(=O)O (stereo unspecified) | . | . | . | 16%[60.1 µM] | . | . | .
O=S(=O)(c1cccs1)N1CN(CC2CCCO2)c2nc3ccccc3nc21 (stereo unspecified) | 1% | 1% | 14% | -4% | -10% | -12% | .
Cc1cc(C)c2nccc(/C=C/c3ccc(N(C)C)cc3)c2c1 | . | . | 10% | -7% | . | -16% | .
O=C(O)c1cc(NN=C2c3ccccc3-c3ccccc32)ccc1Cl | 50µM* | 22µM* | ? | ? | ? | ? | 38*
O=C(COC(=O)c1ccc([N+](=O)[O-])o1)Nc1ncc(Cl)cc1Cl | . | 22µM* | ? | -24% | ? | ? | ? | FEN1 inh-2=11*
O=C1CSC(=S)N1/N=C/C=C/c1ccccc1 | 28µM* | 14µM* | 20µM* | ? | -28% | -10% | ?
COCCNc1cc(N2CCN(C3CCCCC3)CC2)c2noc3c2c1C(=O)c1ccccc1-3 | 66% | -10% | 38% | -6% | . | -17% | .
Cc1csc(N=Cc2ccc([N+](=O)[O-])o2)n1 | . | 18µM* | . | . | ? | . | ? | FEN1 inh-2=30*
CCOC(=O)C1CCN(C(=O)CCc2nnc3ccc(N4CCC(C)CC4)nn23)CC1 | 39% | -11% | 34% | 6% | 5% | 7% | .
CN(C(=O)/C=C/c1ccco1)c1ccccc1C(=O)O | 18µM* | 45µM* | ? | ? | -9% | 3% | ?
CC1=CN2C(=N)/C(=C/c3ccc([N+](=O)[O-])o3)C(=O)N=C2S1 | 18µM* | 4µM* | 16µM* | 32µM* | 32µM* | 56µM* | 60* | FEN1 inh-2=67*
COc1ccc2c(c1)cc(C(=O)N/N=C/c1c(O)c(C(=O)O)cc3ccccc13)n2C | 32µM* | 40µM* | ? | -22% | -14%[11.6 µM] | ? | 85* | Pol kappa inh-2=75*;FEN1 inh-2=85*
CCCCCCCCCC(=O)O | . | -8% | 19% | 11% | 4% | -9% | .
O=C(N=Nc1c(O)[nH]c2ccccc12)c1ccccc1NS(=O)(=O)c1cccs1 | 26% | -15% | -22% | -29% | -29% | -2% | .
COc1ccc(NC(=O)c2c[nH]n3c(=O)cc(C4CCN(C(=O)OC(C)(C)C)CC4)nc23)cc1Cl | -3% | 89µM* | 23% | -7% | -5% | ? | 85* | Pol kappa inh-2=75*
O=C(NNc1cc(Cl)cc(Cl)c1)c1sccc1Cl | . | . | 15% | -1% | . | -3% | .
CC(=O)c1c2c3c(cccc3n(C)c1=O)C(=O)c1ccccc1-2 | ? | ? | ? | -22% | -20% | -16% | .
Cc1cc(C(=O)Nc2cccc([N+](=O)[O-])c2C)cs1 | 7% | 4% | -11% | -1% | -4% | 21% | .
CC(=O)Nc1ccc(S(=O)(=O)N(C)CC(=O)OCC(=O)N2CCCCCC2)cc1 | 31% | -13% | 26% | -12% | 2% | 4% | .
O=C(CCN1C(=O)/C(=C\c2cccs2)SC1=S)Nc1ccc(C(=O)O)cc1 | 88% | 56µM* | ? | ? | 1%[11.6 µM] | ? | ? | FEN1 inh-2=67*
CCOC(=O)/C=C/C(=O)Nc1ccc(S(=O)(=O)Nc2nccs2)cc1 | -2% | 45µM* | 25µM* | -39% | -8%[11.6 µM] | 2% | ?
SMILES | Pol beta inh | Pol eta inh-1 | POLI inh | Pol kappa inh-1 | WRN helicase inh | FEN1 inh-1 | Pol eta inh-2 | others
O=c1ccc2[n+]([O-])c3ccc(O)cc3oc-2c1 | 63µM* | i | 25µM* | ? | i | 40µM* | . | Pol kappa inh-2=24*;FEN1 inh-2=60*
CCOC(=O)C1CCN(Cc2cc(C(C)(C)C)c(O)c(C(C)(C)C)c2)CC1 | 5% | -23% | 7% | 6% | 1%[57.1 µM] | -2% | .
N#Cc1ccsc1NC(=O)COC(=O)C1=NNC(=O)CC1 | . | 20µM* | 14µM* | ? | ? | ? | 76*
O=C(/C=C/c1ccco1)Nc1ccccc1C(=O)Nc1cccc(C(=O)O)c1 | -50% | 18µM* | 20µM* | ? | ? | -32% | 30* | Pol kappa inh-2=24*
O=C(CSC1=Nc2ccccc2N=C(c2ccc(F)cc2)C1)Nc1cccc(C(F)(F)F)c1 | 1% | -17% | -1% | -15%[60.1 µM] | . | ? | .
C/C=C/C(=O)[C@@H](C)[C@@H](/C=C/C[Si](C)(C)C)c1ccccc1 | . | . | -9% | -13% | . | 5% | .
Oc1ccc(N=Nc2ccccc2-c2nn[nH]n2)c(O)c1 | 32µM* | 22µM* | 11% | 16% | -16%[11.6 µM] | ? | 54* | FEN1 inh-2=38*
C#Cc1ccc([C@H]2C=C(C(=O)O)O[C@@H](OCCCCO)C2)cc1 | . | 20µM* | 50µM* | ? | -21% | 8% | . | Pol kappa inh-2=?
CCCCNC(=O)COC(=O)c1c2c(nc3ccccc13)/C(=C\c1cccs1)CC2 | . | ? | ? | ? | 1%[11.6 µM] | 4% | .
